Measurements taken from PubChem BioAssay (Tox21).
Inconclusive results are not listed. Calls of active or inactive are those of the source. Unless noted, calls come from the whole dose curve; as a rule, active = well fitted curve in the direction sought with a large enough effect in the repeat runs; inconclusive = weak or mixed curves; inactive = no such curve, though single readings can be large; an effect the other way counts as inactive or inconclusive.

Columns and labels:
[1] = qHTS assay to identify small molecule antagonists of the estrogen related receptor signaling pathway with the pleiotropic PPARgamma coactivator (PGC) from Tox21 10K library - cell viability counter screen (AID 1224840; active = well fitted cell-killing curve with a large enough effect in the repeat runs, not every such curve was filed as active; note: nearly all actives have a fitted effect of over 40% in size)
Method in brief: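 Here the PGC/ERR cells serve as a cytotoxicity control: they are exposed to compounds for 17.5 hours at 37 C, and live-cell signal is quantified using CellTiter-Fluor fluorescence.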

[2] = qHTS assay to identify small molecule agonists of H2AX (AID 1224845; active = well fitted activation curve with a large enough effect in the signal ratio in the repeat runs, not every such curve was filed as active; the % refers to the signal ratio)
Method in brief: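 Phospho-H2AX Ser139 measured by HTRF (ex 320 nm; em 665 and 620 nm) after 24 hr antibody incubation. Compounds, 15 concentrations, 0.76% DMSO, were applied to CHO-K1 cells for 3hr at 37C before lysis.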

[3] = qHTS assay to identify small molecule agonists of the hypoxia (HIF-1) signaling pathway (AID 1224846; active = well fitted activation curve with a large enough effect in the signal ratio in the repeat runs, not every such curve was filed as active; the % refers to the signal ratio)
Method in brief: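 Hypoxia-pathway activation was scored as increased beta-lactamase from an HRE-controlled reporter in ME-180 cells; plated at 2,000 cells per well with 0.5% dialyzed FBS, they were exposed 17 hrs to compounds and then given CCF4-AM.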

[4] = qHTS assay to identify small molecule agonists of H2AX - cell viability counter screen (AID 1224847; calls by dose curve;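 note: wild-type CHO-K1 cells; top concentration of the series differs between compounds; nearly all actives have a fitted effect of over 30% in size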)
Method in brief: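 After overnight plating of 1000 CHO-K1 cells per well, a 15-concentration compound series was applied for 3 hr at 37C. Luminescence from CellTiter-Glo, read following 30 min at room temperature, reflected cell viability.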

[5] = qHTS RealTime-Glo MT Cell Viability Assay in HepG2 cells - 24 hour (AID 1224867); note: nearly all actives have a fitted effect of over 50% in size
Method in brief: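 Compound treatment began 5 h after plating HepG2 cells (600/well) with NanoLuc luciferase and prosubstrate. Plates stayed at 37 C for 40 h; luminescence was captured at six time points, 0 h through 40 h.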

[6] = qHTS RealTime-Glo MT Cell Viability Assay in HEK293 cells - 32 hour (AID 1224868); note: top concentration of the series differs between compounds; nearly all actives have a fitted effect of over 50% in size
Method in brief: (§1)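 Quantitative high-throughput screen of the Tox21 10K library in HEK293: cells and RealTime-Glo reagents plated together, compound added at 5 h, luminescence monitored through 40 h at 37 C.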

[7] = A CellTox Green Cytotoxicity Assay to monitor cytotoxicity in HEK293 cells - 0 hour (AID 1224869); note: nearly all actives have a fitted effect of over 50% in size
Method in brief: (§2)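 Seeding of HEK293 cells together with cytotoxicity dye preceded a 5 h incubation at 37 C/5% CO2. Test compounds in DMSO were then added and fluorescence monitored across 40 h.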

[8] = qHTS RealTime-Glo MT Cell Viability Assay in HepG2 cells - 40 hour (AID 1224870); note: nearly all actives have a fitted effect of over 50% in size
Method in brief: (§3)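 Real-time viability: cells seeded at 600 per well together with NanoLuc and cell-permeant prosubstrate, compounds added after 5 h incubation. Luminescence tracked at 0, 8, 16, 24, 32 and 40 h of exposure.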

[9] = qHTS RealTime-Glo MT Cell Viability Assay in HepG2 cells - 8 hour (AID 1224873); note: nearly all actives have a fitted effect of over 55% in size
Method in brief: as §3

[10] = qHTS RealTime-Glo MT Cell Viability Assay in HEK293 cells - 40 hour (AID 1224874); details: RealTime-Glo luminescence; max response: active compounds read low; note: nearly all actives have a fitted effect of over 50% in size
Method in brief: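 Tox21 screen in HEK293 using RealTime-Glo MT chemistry, with cells and reagent co-dispensed. Luminescence proportional to viable cell number was captured at intervals during 40 h compound exposure at 37 C.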

[11] = A CellTox Green Cytotoxicity Assay to monitor cytotoxicity in HEK293 cells - 24 hour (AID 1224875); note: series mostly up to about 77 µM; nearly all actives have a fitted effect of over 45% in size
Method in brief: as §2

[12] = A CellTox Green Cytotoxicity Assay to monitor cytotoxicity in HepG2 cells - 16 hour (AID 1224876); note: nearly all actives have a fitted effect of over 45% in size; note: potency is the fitted concentration of half-maximal effect
Method in brief: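 Nonlytic assay: viable cells exclude the dye, so fluorescence scales with cell death. HepG2 at 600 cells/well, compounds added after 5 h, signal read across 40 h.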

[13] = target: Thyrotropin receptor (Homo sapiens) (UniProt P16473); assay: qHTS assay to identify small molecule agonists of the thyroid stimulating hormone receptor (TSHR) signaling pathway (AID 1224843; calls by dose curve; note: nearly all actives have a fitted effect of over 45% in size)
Method in brief: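 HEK293 cells stably bearing the thyrotropin receptor were plated at 800 cells/well and challenged with compound (30 min, RT). Accumulated cAMP was quantified via cAMP-d2 competing for cryptate-tagged antibody.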

[14] = qHTS RealTime-Glo MT Cell Viability Assay in HEK293 cells - 16 hour (AID 1224872)
Method in brief: as §1

[15] = A CellTox Green Cytotoxicity Assay to monitor cytotoxicity in HEK293 cells - 40 hour (AID 1224871); note: nearly all actives have a fitted effect of over 45% in size
Method in brief: as §2

[16] = qHTS assay to identify small molecule agonists of the hypoxia (HIF-1) signaling pathway - cell viability counter screen (AID 1224844; calls by dose curve; note: nearly all actives have a fitted effect of over 50% in size)
Method in brief: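 Multiplexed with the HRE beta-lactamase assay, this viability read used CellTiter-Glo luminescence (30 min, RT) on HRE-bla ME-180 cells treated 17 hrs with compounds in 0.5% dialyzed FBS medium.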
% is set by controls: 0 for no effect and ±100 for the full control effect.

Chain of Thyrotropin receptor (Homo sapiens) (P16473 whole entry, looked up): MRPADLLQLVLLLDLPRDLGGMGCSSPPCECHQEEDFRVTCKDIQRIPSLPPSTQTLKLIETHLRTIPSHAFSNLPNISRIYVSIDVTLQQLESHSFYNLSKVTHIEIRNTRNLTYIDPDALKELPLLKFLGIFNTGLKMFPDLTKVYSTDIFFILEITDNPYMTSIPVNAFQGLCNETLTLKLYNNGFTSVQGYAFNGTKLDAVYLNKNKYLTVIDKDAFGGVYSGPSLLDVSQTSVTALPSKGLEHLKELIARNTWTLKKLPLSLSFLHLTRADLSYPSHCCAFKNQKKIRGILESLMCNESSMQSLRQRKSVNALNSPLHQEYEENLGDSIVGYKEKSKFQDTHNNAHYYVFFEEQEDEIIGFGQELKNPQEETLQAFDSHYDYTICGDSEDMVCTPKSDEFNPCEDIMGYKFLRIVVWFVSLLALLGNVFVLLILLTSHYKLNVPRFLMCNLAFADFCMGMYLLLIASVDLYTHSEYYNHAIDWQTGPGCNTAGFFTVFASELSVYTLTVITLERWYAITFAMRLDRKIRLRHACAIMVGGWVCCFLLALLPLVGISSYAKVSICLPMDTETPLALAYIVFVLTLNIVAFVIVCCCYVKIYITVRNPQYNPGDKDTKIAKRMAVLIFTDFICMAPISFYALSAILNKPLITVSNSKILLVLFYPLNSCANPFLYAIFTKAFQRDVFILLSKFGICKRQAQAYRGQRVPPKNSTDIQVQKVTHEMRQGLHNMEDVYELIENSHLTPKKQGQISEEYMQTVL

Cc1ncc([N+](=O)[O-])n1CC(C)O (centres undefined)
inactive: outcome [1] | outcome [2] | outcome [3] | outcome [4] | outcome [5] | Potency [6] | Potency [7] | outcome [8] | outcome [9] | max response [10] -2.46% | Potency [11] | Potency [12]

CC12CCC(C1)C(C)(C)C2O (centres undefined)
active: Potency [12] 1.95 µM
inactive: outcome [1] | outcome [13] | outcome [2] | outcome [3] | outcome [4] | outcome [5] | outcome [9]

CCCCSCCCC
inactive: outcome [1] | outcome [13] | outcome [2] | outcome [3] | outcome [4] | outcome [5] | Potency [6] | Potency [7] | outcome [8] | Potency [14] | outcome [9] | max response [10] 1.22% | Potency [11] | Potency [12]

CC(C)COC(=O)c1ccccc1
inactive: outcome [1] | outcome [13] | outcome [2] | outcome [3] | outcome [4] | Potency [6] | Potency [7] | outcome [8] | Potency [15] | Potency [14] | outcome [9] | max response [10] 2.33% | Potency [11] | Potency [12]

CSc1cnccn1
inactive: outcome [1] | outcome [13] | outcome [3] | outcome [4] | outcome [5] | Potency [7] | outcome [8] | Potency [15] | Potency [14] | outcome [9] | Potency [11] | Potency [12]

C=CCN1C[C@H](C(=O)N(CCCN(C)C)C(=O)NCC)C[C@@H]2c3cccc4[nH]cc(c34)C[C@H]21
inactive: outcome [1] | outcome [13] | outcome [2] | outcome [3] | outcome [4] | Potency [6] | Potency [7] | outcome [8] | Potency [15] | outcome [9] | max response [10] 0.226% | Potency [11] | Potency [12]

CCC/C=C(\C=O)CC
inactive: outcome [1] | outcome [13] | outcome [2] | outcome [3] | outcome [4] | outcome [5] | Potency [6] | Potency [7] | outcome [8] | Potency [14] | outcome [9] | max response [10] -24.3% | Potency [11] | Potency [12]

CO[Si](CCCn1c(=O)n(CCC[Si](OC)(OC)OC)c(=O)n(CCC[Si](OC)(OC)OC)c1=O)(OC)OC
inactive: outcome [1] | outcome [13] | outcome [3] | outcome [4] | outcome [5] | Potency [6] | Potency [7] | outcome [8] | Potency [15] | Potency [14] | outcome [9] | max response [10] 1.02% | Potency [11] | Potency [12]

O=C1c2ccccc2C(=O)c2cc(Cl)ccc21
inactive: viability change, negative = cytotoxic [1] 5.77% [at 8.39 µM] | activation [13] -6.72% [at 8.39 µM] | activation [3] -0.0803% [at 7.01 µM] | activity change, negative = cytotoxicity [4] 4.41% [at 14 µM] | activity change, negative = cytotoxicity [5] -1.65% [at 6.97 µM] | activity change, negative = cytotoxic [6] -1.41% [at 6.97 µM] | cytotoxicity [7] -6.57% [at 6.97 µM] | activity change, negative = cytotoxic [8] -4.67% [at 6.97 µM] | activity change, negative = cytotoxicity [14] 4.83% [at 6.97 µM] | viability change, negative = cytotoxic [9] 0.0863% [at 6.97 µM] | max response [10] 3.12% | activity change [11] -1.14% [at 6.97 µM, active compounds read high] | cytotoxicity increase [12] -1.12% [at 6.97 µM]

CCn1cc(C(=O)O)c(=O)c2cnc(N3CCCC3)nc21
inactive: viability change, negative = cytotoxic [1] 1.85% [at 8.39 µM] | activation [13] -1.79% [at 8.39 µM] | activation (H2AX phosphorylation) [2] 0.23% [at 14 µM] | activity change, negative = cytotoxicity [4] -5.46% [at 14 µM] | activity change, negative = cytotoxicity [5] 0.974% [at 6.97 µM] | activity change, negative = cytotoxic [6] 10% [at 6.97 µM] | cytotoxicity [7] 1.5% [at 6.97 µM] | activity change, negative = cytotoxic [8] 1.51% [at 6.97 µM] | activity change, negative = cytotoxicity [14] 1.68% [at 6.97 µM] | viability change, negative = cytotoxic [9] 5.81% [at 6.97 µM] | max response [10] 10.4% | activity change [11] 4.09% [at 6.97 µM, active compounds read high] | cytotoxicity increase [12] 3.06% [at 6.97 µM]

CN1CCOC(c2ccccc2)c2ccccc2C1 (centres undefined)
inactive: outcome [1] | outcome [13] | outcome [2] | outcome [4] | outcome [5] | Potency [6] | Potency [7] | outcome [8] | Potency [15] | Potency [14] | outcome [9] | max response [10] 0.485% | Potency [12]

CCCCCC(C)O (centres undefined)
inactive: outcome [1] | outcome [13] | outcome [2] | outcome [3] | outcome [4] | Potency [6] | Potency [7] | outcome [8] | Potency [15] | Potency [14] | outcome [9] | max response [10] 6.06% | Potency [12]

CN(C)CCOC(=O)C(c1ccccc1)C1(O)CCCC1 (centres undefined)
inactive: outcome [1] | outcome [13] | outcome [2] | outcome [4] | outcome [5] | Potency [6] | Potency [7] | Potency [15] | Potency [14] | outcome [9] | max response [10] -2.33% | Potency [12]

O=C(NCN1CCOCC1)c1cnccn1
inactive: outcome [1] | outcome [16] | outcome [2] | outcome [3] | outcome [4] | outcome [5] | Potency [6] | Potency [7] | outcome [8] | Potency [15] | Potency [14] | outcome [9] | max response [10] 2.14% | Potency [12]

CC(C)OC(=O)OCOP(=O)(CO[C@H](C)Cn1cnc2c(N)ncnc21)OCOC(=O)OC(C)C
inactive: outcome [1] | outcome [13] | outcome [3] | outcome [4] | Potency [6] | Potency [7] | outcome [8] | Potency [15] | Potency [14] | outcome [9] | max response [10] 2.48% | Potency [11] | Potency [12]

C=CCSSCCC
inactive: outcome [1] | outcome [13] | outcome [2] | outcome [3] | outcome [4] | outcome [5] | Potency [7] | outcome [8] | outcome [9] | Potency [12]

CCCC(CC)c1ccccc1 (centres undefined)
inactive: outcome [1] | outcome [13] | outcome [2] | outcome [3] | outcome [4] | outcome [5] | Potency [6] | Potency [7] | outcome [8] | Potency [14] | outcome [9] | max response [10] 11.4% | Potency [11] | Potency [12]

CCCCCCCCCOC(=O)c1ccccc1C(=O)OCCCCCCCCC
inactive: outcome [1] | outcome [13] | outcome [2] | outcome [3] | outcome [4] | outcome [5] | Potency [6] | Potency [7] | Potency [15] | outcome [9] | max response [10] 2.9% | Potency [11] | Potency [12]
